Screens as filed in PubChem.
In the library only some 11% were active in any assay of this set; here they are far more common.
G9a block = qHTS Assay for Inhibitors of Histone Lysine Methyltransferase G9a; G9a H3K9 monomethylation, AlphaScreen, 2 h; Potency, µM (series often up to 102 µM), for the others: at the top dose activity, negative = inhibition, most hits filed as inhibitors; hit rate 8.8% among 350,000; AID 504332, 2011; also: potency is read from the fitted curve at half-maximal effect; % is scaled to controls: 0 for no effect and ±100 for the full control effect; nearly all actives have a fitted effect of over 75% in size
Target sequence (Q96KQ7 913-1193 limits assumed): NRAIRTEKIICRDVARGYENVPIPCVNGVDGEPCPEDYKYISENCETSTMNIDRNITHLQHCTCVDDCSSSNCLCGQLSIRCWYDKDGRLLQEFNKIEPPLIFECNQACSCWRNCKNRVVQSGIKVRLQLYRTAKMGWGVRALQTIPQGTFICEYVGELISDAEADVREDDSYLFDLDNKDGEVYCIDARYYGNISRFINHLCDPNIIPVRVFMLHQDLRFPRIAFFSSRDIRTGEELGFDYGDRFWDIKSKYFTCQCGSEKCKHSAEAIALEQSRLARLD
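Using a bead-based AlphaScreen, monomethylated H3K9 product from 2 h room-temperature reactions (G9a 20 nM, peptide 500 nM, SAM 20 uM) was detected with 0.5 ug/mL rabbit anti-H3K9me1 antibody.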
PI5P4Ka inh = qHTS for Inhibitors of phosphatidylinositol 5-phosphate 4-kinase (PI5P4K) | AID 652105, 2013 | PI5P4Kalpha enzyme, ADP-Glo luminescence, 60 min; active compounds read low | hit rate 1.2% among 330,000 | max response, % | Phosphatidylinositol 5-phosphate 4-kinase type-2 alpha (Homo sapiens), P48426; active = max response of -50% or lower; inconclusive = between -30% and -50%; inactive = -30% or higher; also: value at the top dose of about 77 µM; % is scaled to controls: 0 for no effect and ±100 for the full control effect
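Human PI5P4Kalpha with substrate in 0.038 M HEPES pH 7.4, 0.28 mM EGTA, 0.1% CHAPS, 5% DMSO; reaction started with 5 microM ATP (final), 60 min at room temperature. ADP formed read by ADP-Glo luminescence.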
JMJD2A Tudor inh = qHTS Assay for Inhibitors of JMJD2A-Tudor Domain | Lysine-specific demethylase 4A (Homo sapiens), O75164 | AlphaScreen JMJD2A-Tudor / H3K4me3 peptide binding | Potency, µM (doses to about 114 µM), for the others: at the top dose activity change, negative = inhibition, most hits filed as inhibitors | hit rate 4.4% among 390,000; also: potency is read from the fitted curve at half-maximal effect; % is scaled to controls: 0 for no effect and ±100 for the full control effect; nearly all actives have a fitted effect of over 50% in size
BAZ2B block = qHTS Assay for Inhibitors of BAZ2B; Bromodomain adjacent to zinc finger domain protein 2B (Homo sapiens), Q9UIF8; AlphaScreen BAZ2B-H3K14Ac peptide displacement; Potency, µM (series often up to 114 µM), for the others: at the top dose activity change, negative = inhibition, hits mostly inhibitors; hit rate 4.4% among 360,000; AID 504333, 2011; also: potency is read from the fitted curve at half-maximal effect; % is scaled to controls: 0 for no effect and ±100 for the full control effect; nearly all actives have a fitted effect of over 60% in size
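AlphaScreen displacement of biotin-H3(5-23)K14Ac peptide (50 nM final) from BAZ2B (50 nM final) in PBS pH 7.4, 0.01% Tween-20; complex preformed 30 min RT, then compounds (top 110 uM) 30 min RT, beads 20 min dark.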
HP1b chromo inh = HTS for Inhibitors of HP1-beta Chromodomain Interactions with Methylated Histone Tails. AlphaScreen HP1-beta / biotin-H3K9me3 peptide binding. Potency, µM (series often up to 114 µM), inactives show at the highest dose activity change, negative = inhibition, most hits filed as inhibitors. hit rate 0.56% among 390,000; also: potency is read from the fitted curve at half-maximal effect; nearly all actives have a fitted effect of over 70% in size
Target sequence (P83916 whole entry, looked up): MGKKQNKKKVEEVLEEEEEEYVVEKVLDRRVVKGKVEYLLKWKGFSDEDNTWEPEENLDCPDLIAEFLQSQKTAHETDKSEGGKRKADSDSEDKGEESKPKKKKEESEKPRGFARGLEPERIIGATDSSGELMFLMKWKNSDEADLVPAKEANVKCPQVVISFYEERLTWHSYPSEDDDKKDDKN
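Compound inhibition of the preformed complex between 50 nM HP1-beta and 50 nM biotinylated H3K9me3 peptide was read by AlphaScreen. Buffer was PBS pH 7.4 with 0.01% Tween-20. Incubations ran 30 min at room temperature, with 10 ug/mL donor/acceptor beads.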
L3MBTL1 inh = qHTS Assay for the Inhibitors of L3MBTL1; Potency, µM (highest dose often 57.1 µM), for inactives: at the highest dose activity, negative = inhibition, hits mostly inhibitors; hit rate 0.66% among 230,000; AlphaScreen L3MBTL1–H3K9me1 peptide binding; Lethal(3)malignant brain tumor-like protein 1 (Homo sapiens), Q9Y468; AID 485360, 2010; also: potency is read from the fitted curve at half-maximal effect; % is scaled to controls: 0 for no effect and ±100 for the full control effect; nearly all actives have a fitted effect of over 60% in size
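Read-out is AlphaScreen signal from streptavidin donor and nickel chelate acceptor beads (10 ug/mL final each) bridging L3MBTL1 (50 nM) and biotinylated K9-monomethylated H3(1-15) peptide (75 nM), after 30 min compound exposure at room temperature.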
* marks the source's active call; other numbers are inactive results; ? = inconclusive; . = not tested or not shown; [ ] = remark or other dose. Unless noted, calls follow the shape of the dose curve; as a rule, active = well fitted inhibition curve with a large enough effect; inconclusive = small, poorly fitted or top-dose-only effect; inactive = no such curve, though single readings can be large or run the other way.

SMILES	G9a block	PI5P4Ka inh	JMJD2A Tudor inh	BAZ2B block	HP1b chromo inh	L3MBTL1 inh
Cc1cccc(C(=O)Nc2ccc(N3CCN(c4ccc(F)cc4)CC3)c(C(=O)O)c2)c1	6%[59 µM]	.	?	-4%	17%	.
Cc1c(C)n(C)c2ccc(C(=O)N3CCN(c4ccccc4)CC3)cc12	45µM*	-1	35µM*	40µM*	?	.
CCOc1ccc(Nc2nc3c(S(=O)(=O)c4ccc(CC)cc4)nnn3c3ccc(Cl)cc23)cc1	2%[59 µM]	.	?	6%	3%	.
Cc1ccc(S(=O)(=O)c2nnn3c2nc(N2CCCC(C)C2)c2cc(Cl)ccc23)cc1C (centres undefined)	9%[59 µM]	.	4%	-4%	22%	.
COc1ccc(C(=O)NCCNc2nc3ccc(C)cc3cc2C#N)cc1	45µM*	-6	1%	-34%	49%	3%
COc1cc([N+](=O)[O-])ccc1NC(=O)/C=C/C(=O)O	50µM*	1	-16%	6%	14%	.
Cc1ccc(-c2cc(C(=O)N3CCN(c4ncccn4)CC3)c3ccccc3n2)cc1	45µM*	-1	-13%	-35%	26%	-4%
COc1ccc(-c2csc(/C(C#N)=C(\O)CSc3nccn3C)n2)cc1OC	45µM*	-13	-35%	50µM*	-22%	?
N#Cc1c(C#N)c(-c2ccccc2)n(-c2ccc(C(=O)O)cc2)c1N	56µM*	-17	-20%	?	18%	-4%
Cc1nc2scc(-c3ccccc3)c2c(=O)n1N	3%[59 µM]	-5	-20%	3%	-1%	-2%
CC(=O)Nc1ccc(S(=O)(=O)NNC(=O)c2cccc([N+](=O)[O-])c2)cc1	?	0	-13%	-5%	16%	4%
CCOc1cc(N2CCOCC2)c(OCC)cc1NC(=O)c1cc(C)cc(C)c1	?	8	-25%	-34%	-9%	1%
CC1(C)CC(N=c2cc(-c3ccccc3)oc3ccc(Cl)cc23)CC(C)(C)N1	71µM*	2	-23%	?	19%	.
COc1ccc(Cl)cc1NS(=O)(=O)c1ccc2[nH]c3c(c2c1)CCCC3	?	.	?	-37%	0%	.
Cc1ccc(-c2nnn(CC(=O)N(c3cccc(F)c3)C(C(=O)NC(C)(C)C)c3ccco3)n2)o1 (centres undefined)	50µM*	0	-13%	-27%	27%	-10%
COc1cc(NS(=O)(=O)c2ccc(NS(=O)(=O)c3ccccc3)cc2)nc(OC)n1	56µM*	-11	-15%	?	12%	1%
Cc1noc(C)c1S(=O)(=O)N(CC(=O)NCCc1ccc(Cl)cc1)c1ccc(C(C)C)cc1	1µM*	.	0%	.	58%	.
C#CCOCCOCCOCCNc1nc(N2CCN(C(=O)[C@H]([C@@H](C)CC)n3cc(CCCCN)nn3)CC2)nc(N2CCN(C(=O)[C@H](CCCCN)n3cc(CCCC)nn3)CC2)n1	20%[2.33 µM]	18	-22%	-1%	10%	7%
CCCCN1CC(c2nc3ccccc3n2CCCCOc2c(C)cccc2C)CC1=O (centres undefined)	?	.	-3%	1%	32%	.
Cc1ccccc1N(CC(=O)NCc1ccco1)C(=O)CCC(=O)Nc1nccs1	6%	-4	-4%	-3%	20%	-8%
Cc1occc1C(=O)N1CCN(C(c2ccccc2)c2ccccc2)CC1	40µM*	-5	?	?	3%	?
Nc1cc(N)cc(C(=O)OCC(=O)Nc2cc(S(=O)(=O)N3CCCCC3)ccc2Cl)c1	32µM*	-17	35µM*	25µM*	50µM*	-13%
CN(C)S(=O)(=O)c1cccc(NC(=S)NCc2ccco2)c1	45µM*	-2	-34%	.	18%	13%
Cc1ccc(S(=O)(=O)/N=C2/C=C(Sc3ncn[nH]3)C(=O)c3ccccc32)c(C)c1	0.89µM*	.	.	45µM*	.	?
Cc1cccc(N2CCN(c3ccc(N4C(=O)CCCC4=O)cc3[N+](=O)[O-])CC2C)c1 (centres undefined)	?	-3	?	28µM*	?	-17%
S=C(NCc1ccc2c(c1)OCO2)Nc1ccc(-c2nc3ccccc3[nH]2)cc1	?	-12	?	?	?	-13%
